Results taken from PubChem BioAssay AID1159580 (chemical genetic matrix, 2015).
“And” between values parts separate entries of the source, which are not always exact repeats. Equal entries are not always repeated. About 2,000 (36%) of roughly 5,500 compounds were called active. Inconclusive results (about 18%) are left out. No stated cut-off is given here; in the data, active means normalized growth mostly below about 0.91 (no sharp cut-off); inconclusive means no clear call, values can overlap the other calls; inactive means mostly above about 0.92. This is one part of the list.

Experiment: chemical genetic growth profiling, strain panel (AID 1159580);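 further: tested at 20 µM; growth read once vehicle control cultures reached saturation at 30 °C; 1 = growth at the plate median or of vehicle wells; lower values mean less growth of the strain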
Details: S. cerevisiae deletion strains, growth OD

Measured: normalized growth

N#C/C(=C\c1cccc(O)c1)C(=O)O
inactive: locus YAL013W, strain DEP1, active compounds read low 0.996 | locus YAL021C, strain ccr4, active compounds read low 0.978 | locus YAL026C, strain drs2, active compounds read low 0.985 | locus YAL030W, strain snc1, active compounds read low 0.977 | locus YBL061C, strain skt5, active compounds read low 0.976 | locus YBR009C, strain hhf1, active compounds read low 1.03 | locus YBR021W, strain FUR4, active compounds read low 1.02 | locus YBR023C, strain chs3, active compounds read low 0.979 | locus YBR171W, strain sec66, active compounds read low 0.995 | locus YBR229C, strain ROT2, active compounds read low 0.961 | locus YBR231C, strain swc5, active compounds read low 1.01 | locus YBR279W, strain paf1, active compounds read low 0.987 | locus YCL016C, strain dcc1, active compounds read low 0.966 | locus YCL029C, strain bik1, active compounds read low 0.997 | locus YCL061C, strain MRC1, active compounds read low 0.985 | locus YCL069W, strain vba3, active compounds read low 1 | locus YCR088W, strain abp1, active compounds read low 0.989 | locus YDL005C, strain med2, active compounds read low 0.999 | locus YDL035C, strain GPR1, active compounds read low 0.994 | locus YDL040C, strain nat1, active compounds read low 0.99 | locus YDL074C, strain BRE1, active compounds read low 0.981 | locus YDL101C, strain DUN1, active compounds read low 0.974 | locus YDL134C, strain PPH21, active compounds read low 0.992 | locus YDL185W, strain tfp1, active compounds read low 0.98 | locus YDL192W, strain arf1, active compounds read low 0.994 | locus YDR001C, strain nth1, active compounds read low 0.988 | locus YDR069C, strain doa4, active compounds read low 0.985 | locus YDR101C, strain arx1, active compounds read low 1.01 | locus YDR137W, strain rgp1, active compounds read low 0.977 | locus YDR150W, strain NUM1, active compounds read low 0.974 | locus YDR159W, strain sac3, active compounds read low 0.987 | locus YDR162C, strain NBP2, active compounds read low 0.921 | locus YDR195W, strain ref2 1 | locus YDR297W, strain sur2, active compounds read low 0.984 | locus YDR318W, strain mcm21, active compounds read low 1.03 | locus YDR334W, strain swr1, active compounds read low 0.981 | locus YDR335W, strain msn5, active compounds read low 0.982 | locus YDR388W, active compounds read low 0.999 | locus YDR392W, strain spt3, active compounds read low 0.933 | locus YDR502C, strain sam2, active compounds read low 0.997 | locus YEL003W, strain gim4, active compounds read low 0.997 | locus YEL037C, strain rad23, active compounds read low 0.997 | locus YEL061C, strain CIN8 (second series), active compounds read low 0.989 | locus YEL061C, strain CIN8, active compounds read low 0.985 | locus YER015W, strain faa2, active compounds read low 0.975 | locus YER016W, strain bim1, active compounds read low 0.949 | locus YER110C, active compounds read low 0.942 | locus YER111C, strain swi4, active compounds read low 0.971 | locus YER155C, strain BEM2 (second series), active compounds read low 1.04 | locus YER155C, strain BEM2, active compounds read low 0.986 | locus YER167W, strain BCK2, active compounds read low 1.05 | locus YFR010W, strain ubp6, active compounds read low 1.01 | locus YGL078C, strain dbp3, active compounds read low 0.976 | locus YGL086W, strain mad1, active compounds read low 1.03 | locus YGL167C, strain pmr1, active compounds read low 0.99 | locus YGL173C, strain kem1, active compounds read low 1.01 | locus YGL227W, strain vid30, active compounds read low 0.985 | locus YGL240W, strain doc1, active compounds read low 0.986 | locus YGL248W, strain PDE1, active compounds read low 0.984 | locus YGL253W, strain hxk2, active compounds read low 0.975 | locus YGR078C, strain PAC10, active compounds read low 0.996 | locus YGR135W, strain pre9, active compounds read low 0.993 | locus YGR229C, strain SMI1, active compounds read low 1.02 | locus YGR252W, strain gcn5, active compounds read low 1.07 | locus YHR013C, strain ard1, active compounds read low 0.962 | locus YHR027C, strain rpn1, active compounds read low 0.984 | locus YHR030C, strain SLT2, active compounds read low 0.999 and 0.994 | locus YHR079C, strain IRE1 (second series), active compounds read low 1 | locus YHR079C, strain IRE1, active compounds read low 0.969 | locus YHR094C, strain hxt1, active compounds read low 0.993 | locus YHR129C, strain ARP1, active compounds read low 1 | locus YHR142W, strain chs7, active compounds read low 0.971 | locus YHR200W, strain rpn10, active compounds read low 1 | locus YIL066C, strain RNR3, active compounds read low 0.989 | locus YIL073C, strain SPO22, active compounds read low 1.1 | locus YIL125W, strain kgd1, active compounds read low 0.989 | locus YIR030C, strain dcg1, active compounds read low 0.991 | locus YJL092W, strain hpr5, active compounds read low 0.987 | locus YJL095W, strain BCK1 (second series), active compounds read low 0.984 | locus YJL095W, strain BCK1, active compounds read low 1.01 and 0.978 | locus YJL115W, strain asf1, active compounds read low 0.97 | locus YJL129C, strain trk1, active compounds read low 0.925 | locus YJL134W, strain LCB3, active compounds read low 0.987 | locus YJL154C, strain vps35, active compounds read low 0.985 | locus YJL164C, strain tpk1, active compounds read low 0.987 | locus YJL166W, strain qcr8, active compounds read low 1 | locus YJL168C, strain set2, active compounds read low 0.995 | locus YJL187C, strain SWE1 (second series), active compounds read low 0.966 | locus YJL187C, strain SWE1, active compounds read low 0.997 | locus YJR043C, strain POL32, active compounds read low 1.04 | locus YJR066W, strain TOR1, active compounds read low 0.98
